Shown are actives, neighbours in structure and some others; about 2.9% of the full set was active somewhere.
D3 ag: qHTS of D3 Dopamine Receptor Agonist: qHTS. D(3) dopamine receptor (Homo sapiens), P35462. D3R DiscoveRx beta-arrestin cells, luminescence, 90 min. max activation, %. 0.58% of 410,000 active; in the data active = max activation above about 30%; also: 0% is about no effect
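Agonist mode: compounds and dopamine controls were applied to plated cells for 90 min at 37 degrees C after an overnight attachment at 1500 cells/well. Luminescent read-out followed 30 - 60 minutes at room temperature with DiscoveRx detection reagent.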
Integrin act MD: qHTS for Activators of Integrin-Mediated Alleviation for Muscular Dystrophy | AID 624291, 2012 | 0.064% of 350,000 active | Potency, µM (titrated, usually from 38.3 µM), without a hit: at the top dose activation, hits mostly activators | alpha7betagal myoblasts, beta-gal FDG fluorescence, 48 h;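 also: potency is read from the fitted curve at half-maximal effect; 100% = response of the positive control SU9516; nearly all actives have a fitted effect of over 60% in size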
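alpha7betagal+/- myoblasts (passage 13, 250/well) treated 48 h at 37C with compounds at 1:260 dilution of DMSO stock. Lysed, then beta-galactosidase activity read as FDG fluorescence (ex 480/em 540) after 30 min, with pre-read for autofluorescence.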
mIDH1 inhibitor: qHTS for Inhibitors of mutant isocitrate dehydrogenase 1 (IDH1): qHTS; Potency, µM (top dose mostly 76.6 µM), inactives show at the top dose activity change, negative = inhibition, most hits filed as inhibitors; Isocitrate dehydrogenase [NADP] cytoplasmic (Homo sapiens), O75874; 0.093% of 390,000 active; IDH1-R132H enzyme, NADPH consumption, diaphorase/resazurin fluorescence; also: potency is read from the fitted curve at half-maximal effect; % is scaled to controls: 0 for no effect and ±100 for the full control effect; nearly all actives have a fitted effect of over 65% in size
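IDH1-R132H (0.5 ug/mL) preincubated 30 min with compound, then NADPH (0.016 mM) and alpha-KG (2 mM) added; 80 min at RT, pH 7.5. Remaining NADPH coupled via diaphorase/resazurin to fluorescence (540/590 nm); concentration-response curves normalized to no-enzyme control.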
DRD3 antagonist: qHTS of D3 Dopamine Receptor Antagonist: qHTS; 2.5% of 360,000 active; max response, negative = inhibition, %; D3R cells, DiscoveRx beta-arrestin luminescence, antagonist mode; active compounds read low; in the data active = max response below about -50%; inconclusive = no clear call, values can overlap the other calls; also: % is scaled to controls: 0 for no effect and ±100 for the full control effect
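Cells expressing the human receptor were seeded at 1500 cells/well, incubated overnight at 37 degrees C in 5% CO2, then exposed to library compounds with dopamine controls for 90 minutes at 37 degrees C before luminescent detection.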
B2AR arrestin: qHTS assay of beta-arrestin-biased ligands of beta2-adrenergic receptor; Beta-2 adrenergic receptor (Homo sapiens), P07550; beta-arrestin recruitment to beta2AR, cell-based reporter; Potency, µM (titrated, usually from 46.1 µM), for the others: at the highest dose activation, actives largely listed as activators; 0.02% of 330,000 active; AID 492947, 2010;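 also: potency is read from the fitted curve at half-maximal effect; 0% = DMSO controls and full agonism = EC100 isoproterenol or metaproterenol; nearly all actives have a fitted effect of over 65% in size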
Target sequence (P07550 whole entry, looked up): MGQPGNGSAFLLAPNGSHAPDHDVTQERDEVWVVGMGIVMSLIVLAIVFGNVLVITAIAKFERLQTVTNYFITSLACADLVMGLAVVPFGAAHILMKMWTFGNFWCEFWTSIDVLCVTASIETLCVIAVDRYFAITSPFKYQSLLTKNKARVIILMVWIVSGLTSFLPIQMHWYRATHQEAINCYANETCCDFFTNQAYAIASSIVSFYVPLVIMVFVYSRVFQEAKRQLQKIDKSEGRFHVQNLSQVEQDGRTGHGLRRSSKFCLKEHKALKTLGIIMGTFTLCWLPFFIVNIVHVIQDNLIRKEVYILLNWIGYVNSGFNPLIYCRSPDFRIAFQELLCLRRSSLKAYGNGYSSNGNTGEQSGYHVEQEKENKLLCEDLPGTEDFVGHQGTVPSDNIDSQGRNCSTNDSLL
Numbers without * were called inactive; ? = inconclusive; / = no result given; [ ] = remark or other dose. Unless noted, calls follow the shape of the dose curve; as a rule, active = well fitted curve in the direction sought with a large enough effect; inconclusive = small, poorly fitted or top-dose-only effect, or another doubt; inactive = no such curve, though single readings can be large; an effect the other way counts as inactive or inconclusive.

SMILES	D3 ag	Integrin act MD	mIDH1 inhibitor	DRD3 antagonist	B2AR arrestin
CN1CC[C@]2(c3cccc(O)c3)Cc3nc4ccccc4cc3C[C@H]2C1	/	/	/	/	11µM*
C[C@@H]1CNC(=O)c2c(C(=O)Nc3ccc(CNC(=O)OC(C)(C)C)cc3)ncn21	1	24%	1%	33	/
Cc1cccc(OCC(=O)N2CCN(Cc3ccncc3)CC2)c1	-6	-1%	14%	-77*	0%
C=C(COC(=O)CCC(=O)O)CC1CC(O)[C@]2(C)OC3CC4OC5C[C@]6(C)O[C@]7(C)CCC8OC9C[C@]%10(C)OC%11C(C)=CC(=O)OC%11CC%10OC9C[C@@H](C)C8OC7CC6O[C@]5(C)C/C=C\C4OC3CC2O1 (stereo partly drawn)	-7	3%	-21%	5	0%
CCc1ccc(CNCCc2ccc(F)cc2)cc1	-8	-44%	3%	-14	0%
Cc1cccc(CN2CCN(c3ccc(Cl)cc3)CC2)c1	3	?	12%	-95*	4%
Cc1ccc(CN2C(=O)NC(=O)C3(Cc4c(nc5ccccn5c4=O)N4CCCCCC43)C2=O)cc1 (stereo not drawn)	54*	10%	-3%	13	0%
CCOP(=S)(OCC)O/N=C(\C#N)c1ccccc1	-2	/	/	/	/
Oc1cc2c(cc1CN1CCN(c3ccc(F)cc3)CC1)OCO2	-24	-14%	8%	-66*	0%
O=C(COc1ccccc1)N1CCN(C2CCCC2)CC1	-4	5%	2%	?	-1%
CSc1ccc(CN2CCN(c3ccccc3C)CC2)cc1	-10	-23%	6%	-73*	0%
C[C@@H]1NCCc2cc(O)c(O)cc21	-75	/	0%	-74*	-1%
Oc1cc(Cl)c(Cl)c(Cl)c1	61*	/	4%	68	/
CCN(CC)CCCOC(=O)C(OC(C)C)(c1ccccc1)c1ccccc1	-34	20%[7.66 µM]	3%	-101*	0%
CCN(CC)CCOC(=O)C(C)(c1ccccc1)c1ccccc1	-17	/	/	/	/
Cc1ccc(CN2CCN(C)CC2)c(C)c1	2	6%	2%	-16	0%
CCC1C2CC3C4N(C)c5ccccc5C45CC(C2C5O)N3[C@@H]1O (stereo partly drawn)	-21	-26%	-16%	-70*	0%
Cc1ccccc1-n1c(CF)nc2ccc(N)cc2c1=O	11	/	/	/	/
Cc1cc(O)c(CN2CCN(c3ccccc3)CC2)cc1C	-24	-10%	1%	-65*	0%
CC(=O)OC1N=C(c2ccccc2)c2cc(C)ccc2NC1=O (stereo not drawn)	-10	6%	5%	-22	0%
Brc1cc2c(cc1CN1CCN(c3ccccc3)CC1)OCCO2	-28	-25%	1%	-73*	0%
Cc1ccccc1CN1CCN(C(=O)Cc2ccccc2)CC1	-11	?	-2%	-28	-1%
Cc1ccc(O)c(CN2CCN(c3ccccc3)CC2)c1	-6	0%	5%	-80*	-1%
O=[N+]([O-])c1ccc(N2CCCC(C(F)(F)F)C2)c2ccncc12 (stereo not drawn)	32*	-65%	21%	17	0%
COC(=O)C1=C(c2ccc(F)cc2OCc2ccccc2)C[C@@H]2CC[C@H]1N2C(=O)NC1CCN(Cc2ccccc2)CC1	-8	-43%	-8%	-108*	0%
SMILES	D3 ag	Integrin act MD	mIDH1 inhibitor	DRD3 antagonist	B2AR arrestin
COC(=O)C1=C(c2ccccc2OCc2ccccc2)C[C@@H]2CC[C@H]1N2C(=O)NC1CCN(Cc2ccccc2)CC1	-71	-28%	4%	-85*	3%
O=C(CCl)c1ccc(Oc2ccc(C(=O)CCl)cc2)cc1	-5	/	/	/	/
CC1CN(c2ccccc2)NC1=O (stereo not drawn)	4	2%	26%	-14	0%
ClC1=C(Cl)C(Cl)=C(Cl)C1=C/C=C/c1ccccc1	4	-13%	-9%	2	0%
COc1ccccc1N1CCN(Cc2ccc(SC)cc2)CC1	-20	0%	14%	-107*	-1%
NP(=O)(OCCCc1ccccc1)Oc1ccc(Cl)cc1 (stereo not drawn)	4	-17%	3%	0	-1%
Nc1ncc(S(=O)(=O)c2ccc(Cl)cc2)c(N)n1	5	-32%	22%	4	0%
Oc1cc2c(cc1CN1CCN(c3ccccc3)CC1)CCC2	-2	-19%	-3%	-7	0%
CCOC(=O)c1c(/N=C/C2C(=O)NC(=S)NC2=O)sc2c1CCC2	-3	15%	0%	-14	0%
COC(=O)c1ccc(COC(=O)c2nn(C)c(=O)c3ccccc23)cc1	10	?	-5%	67	0%
O=C(O)Cn1cc(/C=C2\C(=O)NC(=O)N(Cc3ccco3)C2=O)c2ccccc21	-14	-12%	8%	-64*	0%
C[C@H]1[C@H]2Cc3ccc(O)cc3[C@]1(C)CCN2CCc1ccccc1	-17	/	/	/	/
OCCCBr	6	/	/	/	/
CC1(C)S[C@@H]2[C@H](N)C(=O)N2[C@H]1C(=O)O	4	/	/	/	/
O=c1[nH]c(CN2CC=C(c3ccccc3)CC2)nc2scc(-c3ccccc3)c12	68*	-22%	0%	-7	0%
CC(C)(C)c1cc(C=C(C#N)C#N)cc(C(C)(C)C)c1O	50*	/	-7%	50	0%
CCN1CCN(Cc2ccc(C)cc2C)CC1	-2	-18%	5%	-72*	0%
COc1ccccc1CNCCc1ccc(F)cc1	-17	-58%	0%	-55*	0%
CC1=C(O)C(=O)C=C2C1=CC=C1C2(C)CCC2(C)C3CC(C)(C(=O)O)CCC3(C)CCC12C (stereo not drawn)	-5	-57%	-27%	-81*	/
COc1ccc(CN2CCN(Cc3ccccc3OC)CC2)cc1	-20	-7%	-4%	?	0%
Cc1ccccc1S(=O)(=O)N(C)C[C@@H]1OCc2ccccc2-c2c(n(C)c3ccccc23)C(=O)N([C@H](C)CO)C[C@@H]1C	5	-59%	-4%	22	/
COc1cccc(NP(=O)(Oc2ccccc2)Oc2ccccc2)c1	4	3%	3%	-1	0%
CN(C)CCc1c[nH]c2ccccc12	-13	/	/	/	/
COc1ccccc1CN1CCN(Cc2ccc(Cl)cc2)CC1	-15	-22%	-3%	-96*	0%
O=c1[nH]c2ccccc2n1C1CCN(Cc2ccc(-c3[nH]c4cc5ncnc5cc4nc3-c3ccccc3)cc2)CC1	-16	/	/	-96*	/
N#Cc1c(/N=C/C2C(=O)NC(=S)NC2=O)sc2c1CCCC2	32*	-27%	9%	3	0%
COP(=S)(OC)Oc1ccc(S(N)(=O)=O)cc1	4	/	/	/	/
COc1ccc(CN2CCN(c3ccccc3)CC2)c(C)c1C	1	-8%	6%	-75*	0%
CCOC(=O)[C@]12Cc3cc(OC)ccc3[C@H]1N(C1CCCCC1)C(=O)c1ccccc12	-5	/	/	-64*	/
